{"source": "PubChem BioAssay AID651610", "about": "(Broad Institute, 2012)", "assay": "inhibitors of HIV-1 Env-driven cell-cell fusion, primary screen, HeLa-JRFL effector, CEM21 target cells, luciferase (AID 651610);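 note: 0% = plate neutral controls and 100% = maraviroc near 300 nM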", "settings": "stronger effect = higher value; at 16.7 µM unless noted", "note": "In all, about 360,000 compounds went through this assay and about 3,900 (1.1%) were called active. The full list was thinned out, with actives kept by preference. A number with no mark means an inactive call.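 Rule for the calls: active = mean replicate inhibition score of at least 50 and every replicate individually at or above 50; inconclusive = only one of the two criteria met; inactive = mean below 50 and not all replicates reaching 50.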"}
{"smiles": "O=C(Nc1ccc(C(F)(F)F)cc1)N[C@@H]1CC[C@@H](CCNC(=O)c2ccccc2F)O[C@H]1CO", "values": [{"measurement": "inhibition", "result": -1.09, "unit": "%"}]}
{"smiles": "Cc1noc(C)c1NC(=O)N[C@H]1CC[C@H](CC(=O)N2CCCCC2)O[C@@H]1CO", "values": [{"measurement": "inhibition", "result": 4.43, "unit": "%"}]}
{"smiles": "Cc1cc(O)ccc1-c1cc(C(=O)NCc2cc(C(F)(F)F)cc(C(F)(F)F)c2)[nH]n1", "values": [{"measurement": "inhibition", "result": "59.8% [at 12.3 µM] (active)"}]}
{"smiles": "CO[C@H]1CN(C)C(=O)c2cc(NC(=O)NC(C)C)ccc2OC[C@@H](C)NC[C@@H]1C", "values": [{"measurement": "inhibition", "result": -14, "unit": "%"}]}
{"smiles": "CC(Nc1ccc([N+](=O)[O-])cc1[N+](=O)[O-])c1ccccc1", "note": "(stereo not drawn)", "values": [{"measurement": "inhibition", "result": "-0.676% [at 12.3 µM]"}]}
{"smiles": "CCCCn1c(SCC(=O)N2CCOCC2)nc2c1c(=O)n(C)c(=O)n2C", "values": [{"measurement": "inhibition", "result": "-4.99% [at 12.3 µM]"}]}
{"smiles": "CNC(=O)c1ccsc1NC(=O)c1ccc(S(=O)(=O)N2CCOCC2)cc1", "values": [{"measurement": "inhibition", "result": "-27.2% [at 12.3 µM]"}]}
{"smiles": "COc1ccc(-c2nn(C)c(=O)c3ccccc23)cc1NC(=O)COc1ccccc1", "values": [{"measurement": "inhibition", "result": "79.8% [at 12.3 µM] (active)"}]}
{"smiles": "C[C@@H]1CCCCO[C@H](CN(C)Cc2ccc(C(F)(F)F)cc2)[C@H](C)CN([C@H](C)CO)C(=O)c2cc(NC(=O)Nc3ccc(F)cc3)ccc2O1", "values": [{"measurement": "inhibition", "result": 9.27, "unit": "%"}]}
{"smiles": "CN(C)c1ccnc(Nc2ccc(F)cc2)c1C#N", "values": [{"measurement": "inhibition", "result": "2.55% [at 12.3 µM]"}]}
{"smiles": "COc1ccc2cc(-c3[nH]ncc3CNCCn3nc(C)cc3C)ccc2c1", "values": [{"measurement": "inhibition", "result": "-11.4% [at 12.3 µM]"}]}
{"smiles": "Cc1cccc(N2C(=O)N3[C@H](c4ccc(F)cc4)[C@@H]4C(=O)N(C5CCCCC5)C(=O)[C@@H]4[C@]3(Cc3ccccc3)C2=O)c1", "values": [{"measurement": "inhibition", "result": "55.1% [at 12.3 µM] (active)"}]}
{"smiles": "CC1CN(Cc2nc3c(c(=O)n(C)c(=O)n3C)n2Cc2cccc(Cl)c2)CC(C)O1", "note": "(stereo not drawn)", "values": [{"measurement": "inhibition", "result": "7.96% [at 12.3 µM]"}]}
{"smiles": "Cc1cc(C)c(CN2CCN(C(=O)Cn3ccc(NC(=O)OCc4ccccc4)nc3=O)CC2)c(C)c1", "values": [{"measurement": "inhibition", "result": "72.2% [at 12.3 µM] (active)"}]}
{"smiles": "Clc1ccc(C2CC(c3cccs3)n3ncnc3N2)cc1Cl", "note": "(stereo not drawn)", "values": [{"measurement": "inhibition", "result": "91.8% [at 12.3 µM] (active)"}]}
{"smiles": "COc1cccc(-c2cnc3c(c2)C(=O)N([C@H](C)CO)C[C@@H](C)[C@H](CN(C)Cc2ccc(F)cc2)O3)c1", "values": [{"measurement": "inhibition", "result": 7.73, "unit": "%"}]}
{"smiles": "CO[C@H]1CN(C)C(=O)c2ccc(NS(C)(=O)=O)cc2OC[C@@H](C)N(C(=O)c2ccc3c(c2)OCO3)C[C@@H]1C", "values": [{"measurement": "inhibition", "result": 3.98, "unit": "%"}]}
{"smiles": "C[C@@H]1CN([C@@H](C)CO)C(=O)Cc2cc(NC(=O)C3CCCCC3)ccc2O[C@@H]1CN(C)CC1CCCCC1", "values": [{"measurement": "inhibition", "result": -8.61, "unit": "%"}]}
{"smiles": "COCC(=O)Nc1ccc2c(c1)C(=O)N(C)[C@H]1CC[C@H](CC(=O)Nc3ccccc3)O[C@H]1CO2", "values": [{"measurement": "inhibition", "result": 12.1, "unit": "%"}]}
{"smiles": "Cn1c(SCc2ccc(F)cc2)nnc1-c1ccncc1", "values": [{"measurement": "inhibition", "result": "8.23% [at 12.3 µM]"}]}
{"smiles": "CCCCCCCCN1C(=O)[C@@H](CC(=O)NCc2ccc(C)o2)C[C@@]2(C(=O)OC)C1=C[C@H](C(C)(C)C)O[C@@H]2C", "values": [{"measurement": "inhibition", "result": "38% [at 12.3 µM]"}]}
{"smiles": "C[C@H]1CN([C@@H](C)CO)C(=O)c2cc(NC(=O)NC3CCCCC3)ccc2O[C@@H]1CN(C)S(=O)(=O)c1cccs1", "values": [{"measurement": "inhibition", "result": 7.17, "unit": "%"}]}
{"smiles": "CC1(C)C(=O)Nc2ccccc2N1C(=O)COC(=O)Cn1cnc2ccccc2c1=O", "values": [{"measurement": "inhibition", "result": "-40.1% [at 12.3 µM]"}]}
{"smiles": "O=C(c1ccc(S(=O)(=O)N2CCCC2)cc1)N1CCN(c2ccccc2F)CC1", "values": [{"measurement": "inhibition", "result": "-21.7% [at 12.3 µM]"}]}
{"smiles": "CN(Cc1c(F)cccc1Cl)C(=O)COC(=O)Cn1cnc2ccccc2c1=O", "values": [{"measurement": "inhibition", "result": "63.4% [at 12.3 µM] (active)"}]}
{"smiles": "COC(=O)C1=C(C)N(Cc2ccccc2C(F)(F)F)C(=NCc2ccc(C(F)(F)F)cc2)NC1c1ccc(F)cc1", "note": "(stereo not drawn)", "values": [{"measurement": "inhibition", "result": "5.73% [at 12.3 µM]"}]}
{"smiles": "C[C@@H]1CN([C@H](C)CO)C(=O)c2cc(NC(=O)Nc3ccc(C(F)(F)F)cc3)ccc2O[C@@H](C)CCCCO[C@@H]1CN(C)Cc1ccc(C(F)(F)F)cc1", "values": [{"measurement": "inhibition", "result": 32, "unit": "%"}]}
{"smiles": "Cc1ccc(C(=O)N/C(=C\\c2cccs2)C(=O)NCCc2ccccn2)cc1C", "values": [{"measurement": "inhibition", "result": "-3.78% [at 12.3 µM]"}]}
{"smiles": "C[C@H](O)C#Cc1cnc2c(c1)C(=O)N([C@@H](C)CO)C[C@H](C)[C@@H](CN(C)C(=O)c1ccncc1)O2", "values": [{"measurement": "inhibition", "result": -14.6, "unit": "%"}]}
{"smiles": "C[C@@H]1CN([C@H](C)CO)C(=O)c2cc(C3=CCCC3)cnc2O[C@@H]1CN(C)C(=O)Nc1ccc(F)cc1", "values": [{"measurement": "inhibition", "result": 4.49, "unit": "%"}]}
{"smiles": "COc1ccc(NC(=O)Nc2ccc3c(c2)C(=O)N([C@@H](C)CO)C[C@H](C)[C@H](CN(C)S(=O)(=O)c2ccccc2)OCCCC[C@@H](C)O3)cc1", "values": [{"measurement": "inhibition", "result": -1.8, "unit": "%"}]}
{"smiles": "CN(C)c1nc(-c2cccnc2)nc(-c2ccc(Cl)cc2)c1C#N", "values": [{"measurement": "inhibition", "result": "-27.7% [at 12.3 µM]"}]}
{"smiles": "C[C@H](CO)N1C[C@H](C)[C@H](CN(C)CC2CCCCC2)OCCCC[C@H](C)Oc2ccc(NC(=O)c3ccncc3)cc2C1=O", "values": [{"measurement": "inhibition", "result": -17.1, "unit": "%"}]}
